From PMC4552634, “A New Set of Chemical Starting Points with Plasmodium falciparum Transmission-Blocking Potential for Antimalarial Drug Discovery” (PLoS ONE, 2015) come the findings set out here.

By % Inhibition is commonly meant the change of the read-out against control, counted positive when it falls.

Each structure is given as a SMILES string. About 3,200 (25%) of roughly 13,000 compounds showed an effect of 50% or more. The list shows a part of the results.

The assay relates to P. falciparum stage V gametocytes. The arrangement: BacTiter-Glo ATP luminescence viability of purified stage V gametocytes in 384-well plates, per cent inhibition versus DMSO. As to conditions: 48 h, 5 µM; inhibitor.
For `CCCCCCCN1CC[C@@H](CCCc2ccnc3ccc(OCCN4CCOCC4)cc23)[C@@H](CC)C1` [TCMDC-139815], the “% Inhibition” value is 43.2%.
Regarding `CCn1ccc2c(N3CCCC3=O)cc(C(=O)N[C@@H](Cc3ccccc3)[C@H](O)CNCc3cccc(OC)c3)cc21` [TCMDC-134129], the “% Inhibition” value was 8.959%.
For `O=C(O)C(F)(F)F.OCC1CCN(Cc2ccc(-c3ccc(-c4nc5cc(F)ccc5[nH]4)cc3)cc2)CC1` [TCMDC-133125] the value was 29.73%; for `O=C(/C=C/c1ccc(O)cc1)NC1CCC(CN2CCC(c3c[nH]c4ccccc34)CC2)CC1` (stereo not drawn) [TCMDC-139719], 17.65%; for `Cc1nn(CC(C)C)c2sc(C(=O)Nc3nc(-c4ccccn4)cs3)cc12` [TCMDC-125461], 62.82%.
For `CCN(CCCN1CCCCC1)c1cc(C)nc(Nc2ccc(Cl)cc2C)n1` [TCMDC-132447] the value was 51.94%; for `CC(=O)N1N=C(c2ccc(F)cc2)Sc2c1nc(-c1ccccc1)n2C(C)=O` [TCMDC-125192], 62.08%.
For the compound `COCCCNC(=O)C1CCN(C(c2ccc(Cl)cc2)c2ccc(Cl)cc2)CC1` [TCMDC-135521], the “% Inhibition” value is given as -10.75%.
With `Cc1cc(N[C@@H](CC(C)C)C(=O)NCc2cccs2)nc(NCCc2ccccc2)n1` [TCMDC-134779], the “% Inhibition” value is given as 68.3%.
`CCOc1ccc(C(C)NC(=O)Cc2ccccc2F)cc1OCC` (stereo not shown) [TCMDC-123564]: the “% Inhibition” value is listed as 31.28%.
Take `O=C(NC1CCCC1)c1cc2c(=O)n3ccccc3nc2nc1NCCc1ccccc1` [TCMDC-125350]: the “% Inhibition” value is recorded as 42.55%.
With `O=C(Nc1ccc2c(c1)CCC2)c1cnc(N2CCN(c3ccncc3)CC2)c(Cl)c1` [TCMDC-134596], the “% Inhibition” value was 8.854%.
For `Cc1ccc(-c2ccc3c(c2)C=C(C(=O)NC2CCN(CCNC(=O)c4cccs4)CC2)CCC3)cc1` [TCMDC-141949], the “% Inhibition” value was -0.2388%.
As to `Cc1noc(C)c1-c1cccc(CNCc2cccc(-c3csc(-c4nc5ccccc5[nH]4)c3)c2)c1` [TCMDC-133047], the “% Inhibition” value was -19.47%.
As for `COc1cc(NC(=O)/C=C/c2ccccc2OC(F)(F)F)cc(OCCN2CCN(CCN3CCOCC3)CC2)c1` [TCMDC-140929], the “% Inhibition” value is given as -8.825%.
With `Oc1ccc(CCCNc2nc(NCc3cccc4ccccc34)nc(N3CCCNCC3)n2)cc1` [TCMDC-133445], the “% Inhibition” value is on record as -39.91%.
`OC(CNCc1ccccc1OCc1ccccc1)c1cccc(Cl)c1` (stereo not drawn) [TCMDC-140563]: the “% Inhibition” value is -9.137%.
With `Cc1noc(C)c1-c1cccc(CNCc2ccc(-c3cccc(-c4nc5ccccc5[nH]4)c3)cc2)c1.O=C(O)C(F)(F)F` [TCMDC-132565] the figure was -39.99%; with `CCOc1ccc(NC(=O)c2cccc(CN3CCCN(Cc4cccc(O)c4)CC3)c2)cc1` [TCMDC-135987], -4.859%.
As for `COc1ccc2nccc([C@@H](O)CN3CCC(NCc4ccc5c(c4)NC(=O)CS5)CC3)c2n1` [TCMDC-141173], the “% Inhibition” value is recorded as 12.99%.
As for `CCNc1cc(C(=O)N[C@@H](Cc2ccccc2)[C@H](O)CNC2CCCC2)cc(N2CCCC2=O)c1` [TCMDC-138844], the “% Inhibition” value is reported as 16.89%.
As for `COc1cc2nc(N3CCC(CNC(=O)c4ccc(-c5ccccc5)cc4)CC3)nc(N)c2cc1OC` [TCMDC-137787], the “% Inhibition” value is -6.004%.
Consider `CCCOc1ccc(-c2nonc2NC(=O)c2ccccc2OC)cc1OCCC` [TCMDC-124766], for which the “% Inhibition” value is 53.56%.
Consider `Cc1cc(N2CCOCC2)nc2ccc(NC(=O)c3cccc([N+](=O)[O-])c3)cc12` [TCMDC-123601], for which the “% Inhibition” value came out at 0.6281%.
As to `COc1ccc2nccc([C@@H](O)CN3CCC(NC(=O)/C=C/c4cccc(NC(C)=O)c4)CC3)c2c1` [TCMDC-141029], the “% Inhibition” value is -15.14%.
With `O=C(O)C(F)(F)F.O=C1CCCN1CCCNCc1cccc(-c2ccc(-c3nc4ccccc4[nH]3)s2)c1` [TCMDC-132749] the figure was 78.47%.
For `CCCC1N=C(N)N=C(N)N1c1cccc([N+](=O)[O-])c1` (stereo not shown) [TCMDC-131299] the value was -55.59%; for `Cc1cc(CNC(=O)c2ccc(-c3ccc(-c4nc5cc(C(F)(F)F)ccc5[nH]4)s3)cc2)on1` [TCMDC-132481], -11.54%.
Turning to `COc1cccc(CNC[C@@H](O)[C@H](Cc2ccccc2)NC(=O)c2cc3c4c(c2)c(C(C)C)cn4CCS(=O)(=O)N3C)c1` [TCMDC-135536], the “% Inhibition” value was 25%.
With `O=C(Nc1ccc(C(=O)N2CCN(CCN3CCN(c4cccc(C(F)(F)F)c4)CC3)CC2)cc1)c1ccc(C(F)(F)F)cc1` [TCMDC-138148] the figure was -21.85%; with `CN(c1cc(NC(=O)c2ccccc2)ccn1)C1CCN(Cc2cccc(F)c2)CC1` [TCMDC-135011], 9.307%; with `Cc1[nH]c(C)c(-c2ccc(Oc3ccc([S+](C)[O-])cc3)cc2)c(=O)c1Br` (stereo not shown) [TCMDC-137400], 34.54%.
Regarding `COc1ccc(-c2cnc3ccc(NCc4ccc(S(N)(=O)=O)cc4)nn23)cc1` [TCMDC-136687], the “% Inhibition” value is on record as 45.37%.
Regarding `O=C(/C=C/c1ccc(Cl)c(Cl)c1)NCCCCCN1CCC(NC(=O)Nc2ccc(Br)cc2)CC1` [TCMDC-135728], the “% Inhibition” value is on record as 5.216%.
As to `CC(C)NCc1ccc(-c2ccc(NC(=O)c3cccc(C#N)c3)cc2)cc1` [TCMDC-132595], the “% Inhibition” value was 51.63%.
With `COc1cccc2cc(C(=O)N[C@@H](CC(C)C)C(=O)N[C@H](C=NN3CCCC3=O)Cc3ccccc3)oc12` [TCMDC-136091], the “% Inhibition” value is reported as 20.05%.
On to `O=C1OC(c2ccccc2)(c2ccccn2)CN1C1CCN(Cc2cccn2-c2ccc(Cl)cc2)CC1` (stereo not drawn) [TCMDC-134418], for which the “% Inhibition” value came out at 32.68%.
For `CN1CCN(Cc2ccc(OCc3cccc(COc4ccc(CN5CCN(C)CC5)cc4I)c3)c(I)c2)CC1` [TCMDC-137239], the “% Inhibition” value is 60.02%.
As for `Cc1ccccc1C1CCN(C2CCC(NC(=O)/C=C/c3ccc(C(F)(F)F)cc3)CC2)CC1` (stereo not drawn) [TCMDC-133511], the “% Inhibition” value is -86.18%.
`Cc1cccc2nc(-c3ccc(-c4cccc(CNC(C)C)c4)s3)[nH]c12.O=C(O)C(F)(F)F` [TCMDC-132743]: the “% Inhibition” value was 8.329%.
Consider `CCOc1ccc(C(=O)Nc2cc(Br)c3c(c2)CNCC3)cc1Br` [TCMDC-139729], for which the “% Inhibition” value was 61.1%.
Consider `COc1ccc2nc3cc(Cl)ccc3c(NCCNCC(O)CO)c2n1` (stereo not shown) [TCMDC-137938], for which the “% Inhibition” value is given as 74.53%.
With `Cc1nc(C(C)Nc2nncc(-c3ccc(Cl)cc3)n2)cs1` (stereo not drawn) [TCMDC-124636], the “% Inhibition” value is -29.02%.
For `FC(F)(F)c1ccc2[nH]c(-c3ccc(-c4cccc(CNCCN5CCNCC5)c4)cc3)nc2c1` [TCMDC-132864] the value was 103.8%; for `COc1ccc2ccc(F)c(CCN3CCC(NCc4cc5c(cn4)OCCO5)CC3)c2n1` [TCMDC-136226], 1.241%.
Regarding `COc1cc(C(F)(F)F)nc2c(CNCCCNc3cc(=O)c4ccccc4[nH]3)scc12` [TCMDC-141145], the “% Inhibition” value is -12.37%.
`C=CCOC(=O)N1CCC(CNCc2cccc(-c3ccc(-c4nc5cc(C(F)(F)F)ccc5[nH]4)cc3)c2)C1.O=C(O)C(F)(F)F` (stereo not shown) [TCMDC-133042]: the “% Inhibition” value was -7.537%.
`COc1cccc(Nc2nc(N)c3ccccc3n2)c1.Cl` [TCMDC-123746]: the “% Inhibition” value is on record as 24.77%.
Take `O=[N+]([O-])c1cccc(CNC2CCN(Cc3ccc(Cl)c(Cl)c3)CC2)c1` [TCMDC-141200]: the “% Inhibition” value amounted to 48.14%.
Turning to `CCN(CC)CCNC(=O)c1ccc(NC(=O)c2cn(-c3ccccc3)nc2-c2cccs2)cc1` [TCMDC-124032], the “% Inhibition” value is given as 29.35%.
In the case of `COc1cc2ccccc2c(CON2C(N)=NC(N)=NC2(C)C)c1OC` [TCMDC-131792], the “% Inhibition” value is listed as 17.71%.
For the compound `CN(CCS(C)(=O)=O)Cc1ccc(-c2ccc3ncnc(Nc4ccc(OCc5cccc(F)c5)c(Cl)c4)c3c2)o1` [TCMDC-138629], the “% Inhibition” value was -22.68%.
Regarding `COc1ccccc1NC(=O)Nc1cccc(-c2ccc(-c3nc4cccc(C)c4[nH]3)s2)c1` [TCMDC-133200], the “% Inhibition” value is reported as 0.164%.
Take `CNC(=O)Cc1ccc(C(=O)Nc2cccc(-c3cccc(-c4nc5ccc(C(F)(F)F)cc5[nH]4)c3)c2)cc1` [TCMDC-137074]: the “% Inhibition” value stood at 50.29%.
With `Nc1c(C(=O)NCCCCN2CCN(c3nsc4ccccc34)CC2)sc2ccccc12` [TCMDC-137254] the figure was -32.13%; with `c1ccc(CSC2=NNC(c3ccccn3)S2)cc1` (stereo not shown) [TCMDC-123769], 99.43%; with `Cc1cc(N(C)CCCN(C)C)nc(Nc2ccc(Cl)cc2)n1` [TCMDC-136887], 28.42%.
With `CC(C)C[C@H](NC(=O)c1cc2ccccc2s1)C(=O)N[C@H]1CCN(Cc2ccc(I)c(OC3CCN(C)C3)c2)C1` (stereo partly drawn) [TCMDC-140288], the “% Inhibition” value is given as 64.78%.
Regarding `Cc1[nH]c(C)c(-c2ccc(OCc3cc(C(F)(F)F)cc(C(F)(F)F)c3)nc2)c(=O)c1Cl` [TCMDC-135814], the “% Inhibition” value is 52.24%.
Turning to `CCc1ccc(-c2cnc(N)c3cc(-c4ccnc(N)n4)ccc23)cc1` [TCMDC-134546], the “% Inhibition” value came out at 12.63%.
Consider `Cc1cccc(Nc2nc3nonc3nc2Nc2cccc(Cl)c2Cl)c1C` [TCMDC-125806], for which the “% Inhibition” value was 15.39%.
